Pyk2 oligo antag: antagonists of human Pyk2 oligomerization. Q14289. 0.83% of 99,000 active. Q293 cells, Pyk2 FERM NanoBiT luminescence; stronger effect = lower value. z-score (the deposit names both 25 µM and 10 µM);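 active means Z-score of -3 or lower, scaled per plate to the spread of control and sample wells; inactive means z-score above -3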;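 further: negative z-score means lost luminescence so less FERM oligomerization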
PLK1 inh: PLK1 (human) kinase inhibition. 0.53% of 97,000 active. recombinant PLK1 kinase, TR-FRET peptide phosphorylation. inhibition, % at 10 µM. P53350;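 active means inhibition of 50% or more in the single-concentration screen; inactive means inhibition below 50%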;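 further: 0% = DMSO max control and 100% = H-89 dihydrochloride min control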
hDAT+cocaine: modulates human dopamine transporter uptake under cocaine | Q01959 | B-score at 10 µM | AID 449768 | 1.3% of 110,000 active | LLC-PK1 hDAT cells, [14C]-dopamine uptake with cocaine IC80; actives deviate in either direction;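 active means Z score or B-score, a plate-position-corrected score, falls beyond the plate's 99.7% confidence bounds, in either direction; inactive means both scores lie inside the 99.7% bounds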;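 further: scored against the spread of the other compound wells on the same plate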
PLK1 PBD inh: Plk1 (human) PBD binding inhibition. P53350. Plk1 PBD phosphopeptide binding, fluorescence polarization. inhibition, %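 (tested at about 20 µM)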. 0.13% of 97,000 active; in the data active means inhibition above about 34%, passing the limit was not always enough
Cav32 inh: human Cav3.2 channel inhibition, primary screen. AID 449739. B-score at 10 µM. Cav3.2-expressing cells, Fluo-4 calcium fluorescence FDSS; stronger effect = lower value. 4% of 100,000 active. O95180;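 active means single-dose well whose peak fluorescence ratio is a statistical outlier from its plate by either plate-standardised score or position-corrected B-score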
Target sequence (O95180 whole entry, looked up): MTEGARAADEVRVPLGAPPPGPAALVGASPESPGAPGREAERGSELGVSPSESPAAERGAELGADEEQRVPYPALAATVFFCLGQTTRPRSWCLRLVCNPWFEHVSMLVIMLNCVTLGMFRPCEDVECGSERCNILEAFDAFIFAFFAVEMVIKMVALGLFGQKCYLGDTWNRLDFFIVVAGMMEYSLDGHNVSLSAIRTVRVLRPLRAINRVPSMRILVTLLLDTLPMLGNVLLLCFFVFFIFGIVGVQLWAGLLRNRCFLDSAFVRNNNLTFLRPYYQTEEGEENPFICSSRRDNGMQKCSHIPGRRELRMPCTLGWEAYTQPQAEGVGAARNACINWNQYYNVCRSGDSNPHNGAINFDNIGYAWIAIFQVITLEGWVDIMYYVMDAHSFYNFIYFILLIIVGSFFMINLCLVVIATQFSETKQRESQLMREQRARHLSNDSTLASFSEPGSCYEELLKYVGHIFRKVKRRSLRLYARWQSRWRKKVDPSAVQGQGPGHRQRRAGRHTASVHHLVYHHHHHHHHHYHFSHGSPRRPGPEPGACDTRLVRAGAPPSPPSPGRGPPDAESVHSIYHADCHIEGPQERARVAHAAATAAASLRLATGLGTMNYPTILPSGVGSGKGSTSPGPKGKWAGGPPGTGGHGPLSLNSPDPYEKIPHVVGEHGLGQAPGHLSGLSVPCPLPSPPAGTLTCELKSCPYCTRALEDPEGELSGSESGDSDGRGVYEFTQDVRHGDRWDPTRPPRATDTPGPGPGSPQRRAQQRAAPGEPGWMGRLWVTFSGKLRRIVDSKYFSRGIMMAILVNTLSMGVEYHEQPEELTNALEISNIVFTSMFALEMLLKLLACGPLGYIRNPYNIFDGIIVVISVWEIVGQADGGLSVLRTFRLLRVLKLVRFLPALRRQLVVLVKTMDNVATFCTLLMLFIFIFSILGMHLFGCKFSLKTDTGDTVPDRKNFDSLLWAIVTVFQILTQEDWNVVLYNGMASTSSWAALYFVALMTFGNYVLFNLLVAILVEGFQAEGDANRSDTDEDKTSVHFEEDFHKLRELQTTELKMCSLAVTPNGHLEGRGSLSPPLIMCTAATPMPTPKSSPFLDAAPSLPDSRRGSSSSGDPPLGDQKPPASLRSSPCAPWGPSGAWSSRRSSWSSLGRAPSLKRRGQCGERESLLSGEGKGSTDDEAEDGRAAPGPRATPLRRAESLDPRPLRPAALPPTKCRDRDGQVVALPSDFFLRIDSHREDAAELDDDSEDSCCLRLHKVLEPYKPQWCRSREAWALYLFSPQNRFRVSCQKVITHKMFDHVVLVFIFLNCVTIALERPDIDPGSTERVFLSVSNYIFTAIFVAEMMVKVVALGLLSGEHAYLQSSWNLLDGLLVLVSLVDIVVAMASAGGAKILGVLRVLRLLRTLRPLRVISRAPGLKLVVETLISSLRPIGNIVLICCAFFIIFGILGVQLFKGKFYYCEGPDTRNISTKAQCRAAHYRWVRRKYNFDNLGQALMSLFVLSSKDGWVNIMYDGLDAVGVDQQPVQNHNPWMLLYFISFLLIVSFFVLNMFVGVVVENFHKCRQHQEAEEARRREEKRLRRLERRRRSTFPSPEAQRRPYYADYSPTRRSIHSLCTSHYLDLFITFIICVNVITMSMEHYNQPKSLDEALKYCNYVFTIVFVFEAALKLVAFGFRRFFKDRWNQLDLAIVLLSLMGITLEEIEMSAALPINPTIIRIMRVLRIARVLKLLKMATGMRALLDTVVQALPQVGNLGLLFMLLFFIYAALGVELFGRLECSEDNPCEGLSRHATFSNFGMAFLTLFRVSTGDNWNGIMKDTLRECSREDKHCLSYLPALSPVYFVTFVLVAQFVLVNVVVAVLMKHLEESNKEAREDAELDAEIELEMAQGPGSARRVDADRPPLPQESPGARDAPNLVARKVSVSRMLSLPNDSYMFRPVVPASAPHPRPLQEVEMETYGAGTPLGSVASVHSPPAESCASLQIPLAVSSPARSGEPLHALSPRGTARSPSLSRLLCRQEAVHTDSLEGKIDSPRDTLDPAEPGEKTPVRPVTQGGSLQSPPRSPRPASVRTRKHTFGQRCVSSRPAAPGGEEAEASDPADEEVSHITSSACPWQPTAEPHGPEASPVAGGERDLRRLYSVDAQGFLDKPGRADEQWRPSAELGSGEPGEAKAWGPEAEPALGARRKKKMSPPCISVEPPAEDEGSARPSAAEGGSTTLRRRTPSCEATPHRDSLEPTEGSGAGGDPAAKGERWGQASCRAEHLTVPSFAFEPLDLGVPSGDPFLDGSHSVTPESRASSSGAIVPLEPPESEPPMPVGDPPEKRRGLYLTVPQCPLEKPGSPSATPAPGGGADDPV
sdo1 growth: compounds rescuing growth of sdo1-depleted yeast, bone marrow failure model; z-score at 10 µM; S. cerevisiae sdo1-depleted JHY4D growth rescue, OD600 30 h; stronger effect = higher value; pdr5 snq2 efflux-pump mutant strain; 0.21% of 140,000 active; AID 817;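 active means z-score above 3 at both the 24 hr and the 30 hr optical density reads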;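 further: z-score against mean and SD of all compound wells on the same plate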
Numbers without * were called inactive; x = no result shown; [ ] = another dose, or the depositor's remark. Rows were chosen to be rich in hits. Some 4.7% of all compounds tested hit in one or more screens of this group.

SMILES	Pyk2 oligo antag	PLK1 inh	hDAT+cocaine	PLK1 PBD inh	Cav32 inh	sdo1 growth
COC(=O)c1sccc1NC(=O)CSc1ccccc1NS(=O)(=O)c1ccccc1Cl	-2.7	-17	1.1	-9	-4.3*	-0.58
CCCCNC(=O)C1c2ccccc2C(=O)N(c2ccc(OC)cc2)C1c1ccc(OC)cc1 (stereo not given)	-1.1	5	-7.8*	30	0.37	0.18
Cc1ccc(NC(=O)COC(=O)/C(=C/c2cccs2)c2cccs2)cc1S(=O)(=O)N(C)C	-2.1	x	x	x	x	-0.88
COc1ccc(C2c3c(ccc4ccccc34)Oc3ncn4nc(Cc5ccc(OC)c(OC)c5)nc4c32)cc1 (stereo not given)	x	x	x	x	x	0.66
COc1ccccc1CNCC(O)(c1ccc(Cl)cc1)c1ccc(Cl)cc1	0.64	5	0.85	-23	-4.5*	-1.1
Cc1cc(Br)ccc1OCC(=O)NNC(=O)c1cnccn1	x	x	x	x	x	0.77
CCCCc1nc(Cl)c(C#N)c2c1CSC(C)(C)C2	x	x	x	x	x	0.07
Cc1oc(-c2ccccc2F)nc1CS(=O)(=O)CC(=O)NC1CCCC1	x	x	0.44	x	-2.2	0.36
O=C(NCc1ccc(C(F)(F)F)cc1)C1CC(c2cccc(F)c2)=NO1 (stereo not given)	x	x	-0.93	x	-2.7*	x
CCOC(=O)C(C#N)(Cc1cc(OC)cc(OC)c1)Cc1cc(OC)cc(OC)c1	x	x	0.64	x	-2.2	x
COc1ccccc1N1CCN(C(=O)c2cccc(N3C(=O)NC4CC3(C)Oc3ccccc34)c2)CC1 (stereo not given)	-0.78	-11	2.1	-20	-3.9*	0.13
O=C(N/C(=N\O)c1ccccc1)Nc1ccc(Cl)cc1	0.09	-2	0.23	12	-5*	-0.72
O=[N+]([O-])c1ccc(NCCCNS(=O)(=O)c2ccccc2)c(Cl)c1	x	x	x	x	x	-0.69
O=C(c1cnn2c1NC(c1ccco1)CC2C(F)(F)F)N1CCN(c2cccc(Cl)c2)CC1 (stereo not given)	0.03	-12	0.38	-15	-4.2*	-1.1
CC(C)(C)C1CCC2(CC1)C(C#N)=C(SCC(=O)Nc1ccccc1)NC(=O)C2C#N (stereo not given)	-1.4	x	-1.3	x	-6.7*	-0.57
CC1CCCC(C)N1C(=O)c1cccc2c1-c1ccccc1/C2=N/O (stereo not given)	-3.3*	-8	4*	13	-6.4*	-1.8
O=C(CN(C(=O)CCC(=O)Nc1nccs1)c1ccc(F)cc1)NCc1ccco1	0.37	-2	-2.8*	-2	x	0.09
CN1C(=O)C2(OCC(COc3ccc(Cl)cc3)O2)c2ccccc21 (stereo not given)	-2.4	-9	-1.2	-15	-1.6	-0.75
CCOC(=O)c1cc(NC(=O)CSc2nnc(CN3CCOCC3)n2C)ccc1Cl	0.04	-7	-8.9*	0	1.7	-0.45
CCOC(=O)c1nc(N2CCN(C(=O)OCC)CC2)c2c3c(sc2n1)CCCC3	-1.3	0	3.2*	-4	0.1	-0.78
O=C(O)CC(NC(=O)C1c2ccccc2Oc2ccccc21)c1ccc(Cl)cc1 (stereo not given)	x	x	x	x	x	0.93
C=CCNC(=O)C(=O)N/N=C/c1ccco1	x	x	x	x	x	0.88
COc1ccc(C2c3c(ncn(CCN4CCOCC4)c3=N)Oc3ccc4ccccc4c32)cc1 (stereo not given)	-2.6	3	3.4*	-9	0.54	-0.71
CC(=O)Nc1ccc(N2C(C(C)=O)=NN(c3ccccc3)C2c2cccs2)cc1 (stereo not given)	-2.7	-12	-0.49	-28	-1.1	-0.61
O=C(c1ccc(CSCc2ccccc2F)o1)N1CCN(c2ccc(N3CCOCC3)nn2)CC1	x	x	3.4*	x	-0.27	-0.51
SMILES	Pyk2 oligo antag	PLK1 inh	hDAT+cocaine	PLK1 PBD inh	Cav32 inh	sdo1 growth
O=C(Nc1nc2n(n1)C(c1ccc(Cl)cc1)CC(c1ccc(Cl)cc1)N2)c1ccco1 (stereo not given)	x	0	1.3	-4	-5.3*	1.3
COc1cc(/C=N/N(C)c2ccccc2)ccc1O	-3*	-13	-0.27	0	-0.038	-0.65
O=C(NCc1cccc(Br)c1)c1cc(-c2ccccc2)nn1CC1CC(c2cccc([N+](=O)[O-])c2)=NO1 (stereo not given)	x	x	2.5	x	-1.8	x
Cc1ccc(C)c(N2CCN(S(=O)(=O)c3ccc4[nH]c(=O)c(=O)[nH]c4c3)CC2)c1	0.24	-14	-0.91	-2	-3.1	0.52
O=C(CNC1CCCCCC1)Nc1ccc(N2CCCC2)cc1	x	-4	x	13	x	1.1
COc1cc2c(cc1OC)C(c1ccccc1)N(C(=O)c1ccco1)CC2 (stereo not given)	x	-10	-0.52	8	-1.6	1.8
COC(=O)CNC(=O)CNC(=O)c1nn(-c2ccc(OC)c(Cl)c2)c(=O)c2ccccc12	-0.15	-11	x	-20	x	0.9
COC(=O)C(C)N(C(=O)c1cccc2ccccc12)c1c(C)cccc1C (stereo not given)	-1.4	-9	-0.84	14	-7.1*	-1.8
CC1CCC(NC(=O)CN2C(=O)C3CCCN3c3ncc(Cl)cc32)CC1 (stereo not given)	x	-8	0.22	-33	-6.5*	0.24
Cc1ccc(-c2nnn(C(C)C(=O)N3c4ccccc4CCc4ccccc43)n2)cc1 (stereo not given)	-1.4	-9	-0.37	1	-5.3*	-0.82
Cc1ccc(NC(=O)c2cc(S(=O)(=O)c3ccccc3)ccc2Cl)cc1	1.4	-13	-0.27	-3	-5.4*	-0.59
Cn1c(C(=O)N2CCCCCC2)cc2c(=O)n(C)c3ccccc3c21	x	-6	0.95	20	0.4	-0.53
Cc1cccc(N2CCN(C(=O)c3ccc4nc(-c5ccco5)c(-c5ccco5)nc4c3)CC2C)c1 (stereo not given)	-1.4	-15	0.99	-9	-6.5*	-1.1
c1ccc(Nc2ncnc3sc4c(c23)CCC4)cc1	-0.5	-2	-0.39	11	-1.6	-2.1
CC(C)C(=O)N1CCN(c2ccc([N+](=O)[O-])c(NC(C)c3ccccc3)c2)CC1 (stereo not given)	x	x	x	x	x	-0.65
C=CCn1c(-c2ccc(N)cc2)nc2ccccc21	x	-1	-0.065	7	0.32	-0.2
O=C(CSCc1ccc(Cl)cc1)Nc1ccc(S(=O)(=O)N2CCOCC2)cc1	x	x	x	x	x	-0.71
CCOC(=O)C1=C(CSc2nc(C)cc(C)c2C#N)OC(N)=C(C#N)C1c1ccccc1 (stereo not given)	-0.38	-7	0.27	17	-5.5*	0.44
COc1ccc(S(=O)(=O)Nc2cc(C(C)C)c(O)cc2C)cc1	-2.4	-1	0.93	5	-4.8*	0.78
O=c1c2ccccc2nc(SCc2ccccc2)n1Cc1ccco1	-1.1	0	0.16	2	-5.8*	-0.82
CCCCCCNC(=O)CC(c1ccccc1)c1cc(Br)ccc1O (stereo not given)	-2.6	-7	0.75	10	-5.9*	-2.2
Cc1ccc2cccc(S(=O)(=O)N3CCN(c4cccc(Cl)c4)CC3)c2n1	-3.1*	-11	0.96	23	-2.9	-0.92
O=C(NCC(=O)N(Cc1ccccc1)C(C(=O)NC1CCCCC1)c1ccco1)c1ccco1 (stereo not given)	-0.27	-10	0.18	-31	-1.2	1.3
CCCn1c(NCc2cccc(OC)c2OC)nc2ccccc21	0.42	-2	-0.82	-53	-1.8	0.42
CCN(C(=O)COC(=O)c1cccnc1Nc1ccccc1F)C1CCS(=O)(=O)C1 (stereo not given)	x	x	x	x	x	0.58
CC1CCc2c(sc3nc(SCC(=O)NCc4ccco4)nc(N)c23)C1 (stereo not given)	-0.6	-1	0.28	5	-2.5	-1.2

Source: PubChem (several laboratories)
